From PubChem BioAssay
Ba/F3 V617F tox: loss of viability in JAK2V617F-driven Ba/F3 cells; Ba/F3 EpoR-JAK2V617F viability, ATP luminescence; inhibition, % at 5.6 µM; 220,000 tested, 1.1% active; AID 1446;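 active = inhibition above the campaign mean plus 3 SD over all tested compounds, cut at about 24% in these data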;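 also: cytokine-independent growth of Ba/F3 cells driven by EpoR plus mutant JAK2; 0% = DMSO-treated cells and 100% = JAK inhibitor I control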
APP transl inh: APP translation inhibition; SH-SY5Y APP 5'UTR-luciferase reporter, luminescence; inhibition, % at 2 µM; 190,000 tested, 0.82% active;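 active = inhibition above a set limit, derived from the sample mean plus 3 SD, cut at about 45% in these data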
IEC-6 tox: IEC-6 cytotoxicity, counter-screen for KLF5 inhibitors; AID 1825; luminescence viability; inhibition, % at 5 µM; 290,000 tested, 0.78% active; in the data active = inhibition above about 22%;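 also: 0% = plate median of test compound wells and 100% = cytotoxic reference compound wells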
BaF3 tox: counter-screen for JAK2V617F inhibitors: parental Ba/F3 viability inhibitors. CellTiter-Glo ATP luminescence. inhibition, % at 5.6 µM. 220,000 tested, 1.1% active;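 active = inhibition above a per-campaign cutoff, the mean inhibition of all tested compounds plus 3 SD, cut at about 27% in these data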;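 also: 0% = DMSO wells and 100% = JAK Inhibitor I control wells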
aSyn UTR inh: MLPCN primary screen, SNCA 5' untranslated region. inhibition, % (tested at 7.5 µM). alpha-synuclein 5'UTR reporter, inhibitor activity. AID 1813. 300,000 tested, 0.82% active; in the data active = inhibition above about 60%;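 also: H4 neuroglioblastoma cells stably carrying SNCA 5'UTR luciferase fusion; 0% = DMSO wells and 100% = positive control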
KLF5 inhibitor: inhibitors of KLF5 expression | DLD-1 KLF5 promoter-luciferase reporter, luminescence | inhibition, % at 5 µM | 290,000 tested, 0.23% active;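 active = inhibition above a per-plate limit of that plate's mean compound inhibition plus 3 SD, cut at about 60% in these data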;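 also: 0% = DMSO wells and 100% = LY294002 at 200 µM; higher means less KLF5 promoter-driven luciferase light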
The depositor's hits bear a star; / = not tested or not shown. Shown are actives, neighbours in structure and some others; about 2.2% of the full set was active somewhere.

SMILES	Ba/F3 V617F tox	APP transl inh	IEC-6 tox	BaF3 tox	aSyn UTR inh	KLF5 inhibitor
CCOc1ccc(N/C(N)=N/c2nc(CSc3nnc(C)s3)cc(=O)[nH]2)cc1	3	/	12	-4	84*	6
Cc1nn(Cc2ccc(Cl)c(Cl)c2)c(C)c1NC(=O)c1cc(-c2ccc3c(c2)OCO3)on1	-4	52*	1	2	66*	-9
O=C1c2cccc3c(Cl)ccc(c23)C(=O)N1O	-2	-6	22*	5	10	-2
Cc1oc2c(cc(NS(=O)(=O)c3ccc(F)cc3)c3ccccc32)c1C(=O)O	/	/	-1	/	10	6
Cc1ccc(Cl)cc1N1CCN(c2cccc[n+]2C)CC1	82*	4	0	65*	-15	-10
CCCCn1c(=N)n(CC(O)COc2ccccc2)c2ccccc21 (stereo not drawn)	4	1	1	7	-7	-10
S=C(Nc1ccc(Cl)cc1)N1CCCCC1	5	2	2	12	-22	-8
COc1ccc(Nc2cc(C)nc3ccccc23)cc1	2	5	20	2	20	5
CC(=O)Nc1ccc(S(=O)(=O)Oc2ccc3c(c2)C(C)=CC(C)(C)N3)cc1	80*	27	33*	73*	9	-8
CCN(CC)CCNC(=O)c1ccc(Cl)c(S(=O)(=O)Nc2ccc(Cl)cc2)c1	2	60*	1	7	11	-10
Cc1c(C(=O)NCCCN2CCCCC2)oc2ccc3c(c12)C(O)CC1(CCCCC1)O3 (stereo not drawn)	/	/	8	/	76*	-27
CCn1c(C)[n+](CC)c2ccc(C(=O)N(C)c3ccccc3)cc21	4	16	6	4	8	-14
C=CCSc1nc2ccccc2n1C(=O)/C=C/c1cc(OC)c(OC)c(OC)c1	2	58*	4	1	-172	5
O=C1c2ccc3c4c(ccc(c24)C(=O)N1c1cccc(O)c1)C(=O)N(c1cccc(O)c1)C3=O	13	/	14	18	68*	0
COc1ccc(N2C(=O)CCC(C(=O)N3CCCCC3)C2c2ccc(F)cc2)cc1 (stereo not drawn)	6	-17	-3	2	2	-55
CCc1nn2cc(-c3ccccc3)nc2s1	-2	-153	2	5	80*	-72
CCn1cc(C(=O)N2CCN(c3ccc(F)cc3)CC2)c2cc(OC)c(OC)cc2c1=O	-6	48*	-6	-3	11	-19
NNC(=O)c1ccc(CSc2cccc3cccnc23)cc1	1	-22	0	2	-51	-10
Cc1ccc(Cl)cc1N1CCN(C(=S)NCCc2ccccc2)CC1	0	-14	-3	7	-13	-32
CCn1c2ccccc2c2cc(NC(=O)CSc3nnc(-c4cccc(F)c4)o3)ccc21	-2	47*	10	-1	-68	-22
COc1ccc(Cn2c(-c3ccc(C)cc3)c[n+]3ccccc23)cc1	90*	1	10	71*	-20	7
COc1ccc(C(=O)N2CCOC2CNC(=O)C(=O)NCc2ccc(Cl)cc2)cc1 (stereo not drawn)	1	-7	0	63*	12	-6
C=CCN1C(=Nc2cccnc2)SCC1(O)c1ccc(C)cc1 (stereo not drawn)	10	4	0	33*	-48	-60
COc1cc2c(cc1OC)CN(C(=S)Nc1ccccc1)CC2	4	-7	-3	33*	-4	-10
CCC(C)[C@H](NC(=O)C1(c2ccccc2)CCN(C(=O)OC(C)(C)C)CC1)C(=O)N[C@@H](C(=O)O)c1ccccc1 (stereo partly drawn)	/	/	1	/	-3	-13
SMILES	Ba/F3 V617F tox	APP transl inh	IEC-6 tox	BaF3 tox	aSyn UTR inh	KLF5 inhibitor
Cc1ccc(Cn2c(O)c(N=NC(=S)Nc3ccccc3F)c3cc(S(=O)(=O)N4CCOCC4)ccc32)cc1	2	50*	8	5	66*	24
COc1ccc(C(=O)NC(=O)Nc2cc(C)ccn2)cc1	3	-159	7	3	72*	-156
COc1cc(/C=C2\CC(C(C)(C)C)C/C(=C\c3cc(OC)c(OC)c(OC)c3)C2=O)cc(OC)c1OC (stereo not drawn)	/	/	-2	/	80*	-9
CCOC(=O)c1sc(N)c(C(=O)OC)c1C	5	-24	11	90*	-59	-57
CC1(C)N=C(N)N=C(N)N1c1ccc(F)cc1F	29*	-17	3	36*	11	11
Cc1ccc(C)c(N2CCN(C(=O)c3ccc(CS(=O)(=O)c4ccccc4C)o3)CC2)c1	1	-11	4	8	20	5
O=Nc1ccc(O)c2ncccc12	99*	/	19	103*	-236	10
CN(C)c1cc(Nc2ccc(O)cc2)c([N+](=O)[O-])c2nonc12	-1	/	3	-3	6	-4
Nc1ccc(Br)c2cccnc12	-3	6	11	9	-16	15
Cc1ccc(C2(C)NC(=O)N(CC(=O)Nc3nc(-c4ccccn4)cs3)C2=O)cc1 (stereo not drawn)	/	/	/	/	80*	/
O=C(NCCc1ccc(Cl)cc1)C1CCC(CNc2nc(=S)[nH]c3ccccc23)CC1 (stereo not drawn)	1	-6	-4	8	65*	-21
CCC(C)NC(=O)C1CCN(S(=O)(=O)c2cc([N+](=O)[O-])ccc2Cl)CC1 (stereo not drawn)	-1	/	-2	1	-23	10
CN=c1scc(-c2ccco2)n1/N=C/c1ccc(O)c(O)c1	100*	-9	17	54*	-242	-21
CCN(CC)S(=O)(=O)c1cc(NC(=O)C(=O)c2c(-c3ccccc3)cc3ccccn23)ccc1C	-3	93*	-2	2	23	-26
COc1ccc(S(=O)(=O)Nc2ccc(Oc3ccsc3C(=O)O)cc2)cc1	/	/	3	/	-8	-5
Cc1ccc(CNCC(O)(c2ccccc2)c2ccc(Cl)cc2)cc1 (stereo not drawn)	19	5	7	29*	3	-15
Cn1c(N)c(C(=O)COC(=O)CSc2ccccc2)c(=O)n(C)c1=O	4	13	0	8	-4	-19
Cc1ccc(CNC(=O)c2ccc(N3CCCC3=O)cc2)cc1	-5	2	0	4	-21	12
COc1ccc(-c2nc(NC(=O)c3n[nH]c(=O)c4ccccc34)sc2C)cc1	2	16	22*	8	40	-18
C#CC(=O)N(c1cccc(OC)c1)C(C(=O)NC1CCCC1)c1cccs1 (stereo not drawn)	101*	19	100*	80*	92*	5
COc1cccc(-c2nnc(NC(=O)c3cccc(F)c3)o2)c1	/	/	/	/	11	/
OCCCNC(=S)Nc1ccc2nc(-c3ccccn3)c(-c3ccccn3)nc2c1	85*	0	-1	71*	1	-44
COc1ccc(NC(=O)C(=O)N/N=C\c2ccc(CNC(=O)C(=O)Nc3ccc(C)c(C)c3)o2)c(OC)c1	/	/	-1	/	88*	-34
O=C(O)CC(=O)Nc1ccc(Oc2ccc(C(F)(F)F)cn2)c(Cl)c1	0	1	2	8	65*	-4
Cc1cnc(C(=O)OCC(=O)c2ccc(Cl)cc2)cn1	/	/	-5	/	6	17
C=CCn1c(NCCc2ccccc2)nc2c1c(=O)n(C)c(=O)n2C	5	-1	-1	31*	11	-27
